Bioassay records as filed in PubChem BioAssay.
Compounds with a hit are over-represented: about 7.1% of the library has one in this group of screens.
MCF10A rerep – DNA re-replication induction in MCF 10a cells. AID 624296. Potency, µM (series often up to 46.1 µM), without a hit: at the top dose activity, positive = re-replication, hits mostly activators. actives 2.9% (n = 350,000). MCF 10A DNA re-replication, Hoechst nuclear intensity, 48 h; also: % of control where 0% means no effect; nearly all actives have a fitted effect of over 50% in size
SW480 rerep – induces DNA re-replication in SW480 colon adenocarcinoma cells | SW480 DNA re-replication, Hoechst DNA content imaging, 48 h | Potency, µM (titrated, usually from 46.1 µM), for inactives: top-dose re-replication activation, usual class: activators | actives 1.8% (n = 340,000) | AID 624297; also: % of control where 0% means no effect; nearly all actives have a fitted effect of over 55% in size
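Image-based read-out: total Hoechst fluorescence of nuclei (405 nm excitation, 500-530 nm emission), with hits raising the fraction of high-intensity nuclei. SW480 colon cells incubated 48 hr with compounds at 37 C.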
p53 reactivator – mutant p53 re-activation in reporter cells | H1299 p53-A138V BP100-luciferase reporter, luminescence, 24 h | Potency, µM (top dose mostly 92.2 µM), for the others: at the highest dose activity change, positive = activation, actives largely listed as activators | actives 0.063% (n = 320,000); also: % of control where 0% means no effect; nearly all actives have a fitted effect of over 45% in size
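p53-null H1299 cells stably carrying temperature-sensitive p53-A138V and a BP100-luciferase reporter were pinned with compounds (4-point, 1:5 series) and held 24 hrs at 37 deg C. Luminescence was read 10 min after detection reagent.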
ELG1 DNA repair – blocks ELG1-dependent DNA repair in HEK293T cells; HEK293T ELG1-luciferase reporter, luminescence, 16 h; DNA damage induced by 5-fluorouridine; Potency, µM (highest dose often 46.1 µM), without a hit: at the top dose activity change, negative = inhibition, actives largely listed as inhibitors; actives 2.3% (n = 330,000); also: % is scaled to controls: 0 for no effect and ±100 for the full control effect; nearly all actives have a fitted effect of over 55% in size
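Luminescence from the luciferase reporter, measured 30 min after ONE-Glo reagent at room temperature, was the read-out. Beforehand, 2,000 cells per well were exposed for 16 hr at 37 °C to 5-fluorouridine together with compound or vehicle.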
ELG1 genotoxic – induces genotoxicity in HEK293T cells with luciferase-tagged ELG1. HEK293T ELG1-luciferase reporter, luminescence, 16 h. actives 1.3% (n = 330,000). Potency, µM (series often up to 46 µM), without a hit: top-dose activity change, positive = activation, most hits filed as activators; also: % of control where 0% means no effect; nearly all actives have a fitted effect of over 60% in size
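After overnight (16 hr) compound treatment at 37 °C, ELG1-luciferase HEK293T cells were lysed with ONE-Glo; luminescence quantified 30 min later at room temperature.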
A-T KAP1 phos – potential ataxia-telangiectasia treatments restoring KAP-1 phosphorylation; F2112 A-T fibroblasts, KAP-1 phosphorylation AlphaLISA; neocarzinostatin DNA damage 30 min before lysis; Potency, µM (top dose mostly 57.5 µM), for the others: at the top dose activation, usual class: activators; actives 0.19% (n = 320,000); AID 485349; also: % of control where 0% means no effect; nearly all actives have a fitted effect of over 45% in size
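hTERT-immortalized A-T patient fibroblasts (F2112), 500 cells/well in OPTI-MEM, 1% FBS, got compounds for 60 min, then NCS for 30 min at 37C. Lysates were then assayed for phospho-KAP-1 by AlphaLISA (anti-pKAP1 donor, anti-KAP1 acceptor beads), 6 hr at 25C.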
* = called active by the depositor; ? = inconclusive; · = no result given; [ ] = dose if it differs, or a comment. Calls follow the shape of the dose curve; as a rule, active = well fitted curve in the direction sought with a large enough effect; inconclusive = small, poorly fitted or top-dose-only effect, or another doubt; inactive = no such curve, though single readings can be large; an effect the other way counts as inactive or inconclusive. Potency is read from the fitted curve at half-maximal effect.

SMILES	MCF10A rerep	SW480 rerep	p53 reactivator	ELG1 DNA repair	ELG1 genotoxic	A-T KAP1 phos
O=C(COC(=O)c1cccc(Br)c1)NCCc1ccccc1	-4%	-4%	6%	6%	3%	1%
O=C(C[C@@H]1C/C=C\C[C@@H](Cc2ccc(F)cc2)C(=O)OC[C@@H]2CCCN2C1=O)N[C@H](CO)Cc1ccccc1	-2%	-5%	-3%	-2%	-4%	5%
O=C(Nc1cccc(S(=O)(=O)N2CCCCC2)c1)c1ccc([N+](=O)[O-])o1	16µM*	6.5µM*	-10%	?	-10%	29%
CCC1=NN(C(=O)COc2ccccc2)C(O)(c2ccncc2)C1 (stereo not given)	2%	6.5µM*	-2%	-21%	-1%	5%
Cc1cccc(N2CCN(C(=O)c3ccc(N4CCCC4=O)cc3)CC2)c1C	-2%	22%	-4%	18µM*	-11%	3%
O=C(Nc1ccc(Cl)cn1)c1cc2ccccc2o1	13%	17%	?	?	0.82µM*	6%
CC(=O)Nc1cc2c(cc1Br)-c1ccccc1C2	24%	-2%	·	·	·	·
O=C(CCN1CCc2ccccc2CC1)c1ccc2c(c1)OCCO2	1.3µM*	13µM*	-15%	-7%	-1%	3%
CCCN(C(=O)CCNC(=O)c1ccc(Cl)cc1)c1c(N)n(Cc2ccccc2)c(=O)[nH]c1=O	?	19%	4%	10%	4%	0%
Cc1cc(N/N=C/c2cccc([N+](=O)[O-])c2)nc(-n2nc(C)cc2C)n1	?	3.7µM*	1%	-7%	6%	-3%
Cc1cc(C(=O)OCC(=O)N2CC(C)OC(C)C2)c(C)n1-c1ccccc1 (stereo not given)	8%	-5%	1%	2%	0%	3%
Cn1c(SCc2ccccc2Cl)nnc1-c1cnccn1	1%	-10%	?	?	11µM*	2%
CC(=O)c1sc(NC(=O)c2ccc3c(c2)OCO3)nc1C	9%	-3%	27%	?	10µM*	12%
O=C(c1ccc(CN2CCc3ccccc3C2)cc1)N1CCCCC1	20%	-4%	0%	-13%	1%	5%
O=C(c1cc(-c2cccs2)on1)N1CCN(C(c2ccccc2)c2ccccc2)CC1	?	5%	1%	-4%	-8%	4%
CCOc1ccc(NS(=O)(=O)c2ccc(C(=O)NCCN3CCOCC3)cc2)cc1	10%	1%	-1%	-2%	-2%	5%
C(=N\Nc1ccc2ccccc2n1)/c1ccc2c(c1)OCCO2	23µM*	?	-10%	?	?	6%
CC1CCN(c2nc(Cl)nc(Nc3ccc([N+](=O)[O-])cc3)n2)CC1	5.2µM*	-3%	-16%	?	12%	-10%
CCCn1c2ccccc2c2cnn(CC(=O)NC3CCCC(C)C3C)c(=O)c21 (stereo not given)	?	-9%	3%	10%	12%	-2%
Cc1c(CN(C)Cc2cn(C)nc2-c2ccccc2F)[nH]c2ccccc12	18µM*	?	0%	4%	-9%	3%
COc1c(O)cc(O)c2c(=O)cc(-c3ccccc3)oc12	16µM*	-4%	?	12%	12%	0%
Cc1ccc(-c2nc(-c3cccnc3)no2)cc1	1%	-3%	·	·	·	·
O=C(Nc1ccccc1N1CCCCC1)c1ccc(F)cc1	19%	-4%	11%	-1%	-4%	12%
COC(=O)C1=C(C)NC(=O)/C1=C\c1cc(C)n(-c2c(C)cccc2C)c1C	5.8µM*	?	?	-15%	7%	·
COC(=O)c1ccc(Sc2nnnn2-c2ccccc2)c([N+](=O)[O-])c1	?	10µM*	-39%	0%	-3%	6%
SMILES	MCF10A rerep	SW480 rerep	p53 reactivator	ELG1 DNA repair	ELG1 genotoxic	A-T KAP1 phos
CCCN=Cc1sc2ccc(OCC)cc2c1O	?	0%	17%	?	23µM*	-10%
CCn1cnc2scc(-c3ccccc3)c2c1=O	-2%	-13%	-8%	8%	0%	0%
CN(C)CCCOc1ccc2c(c1)Sc1ccccc1CC2=O	?	0%	4%	15%	-2%	6%
Cn1cnc([N+](=O)[O-])c1Sc1nc(N)nc2c1ncn2C1OC(CO)C(O)C1O (stereo not given)	2.1µM*	5.8µM*	·	·	·	·
O=c1cc(-c2ccccc2)[nH]c2cc(Cl)ccc12	1.6µM*	0.73µM*	4%	7%	?	4%
COc1ccccc1NS(=O)(=O)c1cc2c3c(c1)CCN3C(=O)CC2	7%	3%	9%	?	?	-4%
O=C(C[C@H]1C/C=C\CC[C@@H](Cc2ccc(F)cc2)C(=O)OC[C@H]2CCCN2C1=O)N[C@H](CO)Cc1ccccc1	-29%	-7%	-4%	23µM*	-4%	2%
CCCCc1c(C)nc2ccc(Br)cc2c1SCCC#N	·	·	9%	18µM*	-15%	2%
CCOC(=O)c1ccc(S(=O)(=O)N2CC(=O)Nc3ccccc32)cc1	?	15µM*	?	-5%	3%	-5%
O=C(Nc1ccc(Cl)cn1)c1ccc([N+](=O)[O-])o1	12µM*	2.9µM*	-9%	-24%	5%	16%
COc1ccccc1Nc1nnc(SCC2CCCCO2)s1 (stereo not given)	?	?	2%	?	?	10%
N#Cc1c(-c2ccc(F)cc2)cc(-c2ccccc2)nc1SCC(=O)NCC(=O)O	-4%	16µM*	3%	11%	2%	-1%
C[C@@H]1O[C@@H](O[C@H]2[C@H](O[C@H]3C[C@]4(C)C(C[C@@H](O)C5C([C@]6(C)CC[C@@H](C(C)(C)O)O6)CC[C@]54C)[C@@]4(C)CC[C@H](O)C(C)(C)C34)O[C@H](CO)[C@@H](O)[C@@H]2O)[C@H](O)[C@H](O)[C@H]1O (stereo not given in full)	-20%	-55%	2%	0%	0%	-5%
CCC(C)[C@H](NC(=O)[C@@H]1Cc2c([nH]c3ccccc23)C2c3ccccc3C(=O)N21)C(=O)NCC1CCCO1 (stereo not given in full)	3%	3%	·	0%	-8%	2%
O=C(CN1c2ccccc2Sc2ccccc21)NNC(=O)Nc1cccc(Cl)c1	23µM*	?	2%	?	-3%	-11%
CCOCCCNC(=O)CCn1nc(-c2ccc(Cl)cc2)ccc1=O	-10%	?	-2%	?	0%	-2%
COc1ccc(CC(C#N)(CO)c2nc3ccccc3[nH]2)cc1 (stereo not given)	2%	21µM*	1%	-16%	-2%	-3%
O=C(N/N=C\c1ccc2c(c1)OCO2)c1ccco1	-1%	-7%	?	?	15µM*	4%
O=C(O)c1ccccc1SC1CC(=O)N(c2ccccc2)C1=O (stereo not given)	?	?	4%	1%	-1%	-3%
